# Screens as filed in PubChem BioAssay.
# SMARCA2 activ: activators of SMARCA2 function; MG213 cells, MMTV-luciferase reporter, dexamethasone, overnight; AID 652017; 1% of 370,000 active; activation, % at 9.1 µM; in the data active = activation above about 7.8%;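 note: 0% = vehicle wells and 100% = reference activator wells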
# FAS-TE inh: FAS thioesterase (human) inhibition; inhibition, % at 15 µM; AID 602261; 0.67% of 360,000 active; P49327; recombinant FAS-TE, OMFH fluorogenic substrate, fluorescence endpoint;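 active = compounds whose normalised, plate-corrected inhibition of enzyme fluorescence in the single-dose primary screen is 50% or more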;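 note: 0% = DMSO with enzyme and 100% = substrate without enzyme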
# FXN GAA850 act: frataxin GAA850 promoter activation; HEK293 lucGAA850 FXN promoter luciferase reporter, 24 h; percent of 10 µM SAHA response; AID 540364; 0.56% of 360,000 active; activation, % at 6 µM;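 active = activation above the average of all compounds screened plus 3 SD, cutoff fixed separately per campaign, cut at about 7.5% in these data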;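 note: 0% = DMSO wells and 100% = 10 µM SAHA wells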
# KLK7 zymogen act: activates the human kallikrein-7 zymogen | P49862 | activation, % at 7 µM | purified proKLK7, EDANS-DABCYL substrate fluorescence; 100% is mature enzyme control, 0% vehicle | AID 652039 | 0.9% of 370,000 active;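 active = activation above the mean of all tested compounds plus 3 SD, computed per campaign excluding outliers beyond control limits, cut at about 13% in these data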
# GAA30 FXN cntr: activates GAA30 frataxin promoter, counter-screen for GAA850 activators. shares compounds with FXN GAA850 act. HEK293 lucGAA30 FXN promoter luciferase, 24 h; DMSO = 0%, 5 µM ipriflavone = 100%. activation, % at 6 µM. 66% of 1,900 active;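 active = mean activation above the mean of solvent-only control wells plus 3 SD, cut at about 22% in these data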;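 note: counterscreen of GAA850 promoter hits where activity marks nonselective or luminescence artifacts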
# FXN GAA850 conf: GAA850 FXN promoter activation confirmation. HEK293 lucGAA850 FXN promoter luciferase reporter, 24 h; 100% = activation by SAHA. 86% of 1,900 active. activation, % at 6 µM. shares compounds with FXN GAA850 act;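 active = mean activation above a set limit taken from the primary screen, cut at about 8% in these data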;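 note: 0% = DMSO wells and 100% = 10 µM SAHA wells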
# * hit, by the source's call; . = no result shown. Rows were chosen to be rich in hits. Some 2.9% of all compounds tested hit in one or more screens of this group.
SMILES,SMARCA2 activ,FAS-TE inh,FXN GAA850 act,KLK7 zymogen act,GAA30 FXN cntr,FXN GAA850 conf
O=C(c1c[nH]c(=O)n(-c2ccccc2)c1=O)N1CCc2ccccc21,-1,-5,1,-1,.,.
Cc1ccc(/C=C(\C#N)c2nn(-c3ccccc3)c(N)c2C#N)cc1,0,18,5,-14,.,.
CCCNC(=O)c1oc2ccc3c(c2c1C)C(=O)CC(C)(C)O3,3,-1,7.9*,6,107*,36*
CCN1C(=O)[C@H]2[C@H]3CN=C(SCc4ccc(Cl)cc4)N3[C@@](CC)(C(=O)OC)[C@H]2C1=O,-3,4,11*,0,23*,9.2*
CCN(Cc1ccc(OC)c(F)c1)C(=O)c1cc2ccccc2o1,-1,15,8.5*,-1,34*,17*
Clc1ccc(C=Cc2ccccn2)c(Cl)c1,2,17,7.7*,1,120*,37*
COc1cc(/C=C2\CC/C(=C\c3cc(OC)c(OC)c(OC)c3)C2=O)cc(OC)c1OC,0,-5,4,0,.,.
O=C(NCCN1CCOCC1)c1cc(-c2ccccc2)on1,-2,-7,17*,0,99*,42*
COc1ccc(CC(=O)Nc2ccc(S(=O)(=O)Nc3nccs3)cc2)cc1,0,-3,2,0,.,.
COc1ccccc1-n1c(N)cc(=O)nc1SCC(=O)Nc1cc(C)on1,-2,-4,0,1,.,.
COc1ccc(C(=O)/C=C2\C(=O)Nc3ccc(Br)cc32)cc1,2,2,2,1,.,.
Cc1[nH]c2ccccc2c1SCc1ccccc1,2,26,15*,1,13,7
Cc1cc(C)nc(NC(=O)c2cc([N+](=O)[O-])cc([N+](=O)[O-])c2)n1,-4,-11,3,0,.,.
CCCCN(C(=O)c1cc(Cl)nc2ccccc12)c1c(N)n(Cc2ccccc2)c(=O)[nH]c1=O,3,-2,1,0,.,.
CC1CCc2nn(CC(=O)NC3CCCC(C)C3C)cc2C1 (stereo unspecified),-1,2,0,0,.,.
Cc1cccc(/C=N\Nc2cn[nH]c(=O)c2Cl)c1,3,-1,22*,0,66*,24*
O=C(c1ccc(Br)cc1)N1CCC(C(=O)N2CCN(c3ccccc3)CC2)CC1,-3,3,0,0,.,.
COc1ccccc1-c1ccc2c(c1)C(C)(Cc1cccc(F)c1)C(=O)N2 (stereo unspecified),-3,17,11*,0,17,12*
N#Cc1ccccc1OCc1nnc(-c2ccccc2Br)o1,2,9,8.8*,0,102*,41*
CC(=O)Nc1ccc(/C=N/Nc2nc3ccccc3s2)cc1,3,0,8.7*,-1,123*,36*
COc1cc(C(=O)O/N=C2\C=CC(=O)C(C)=C2)cc(OC)c1OC,5,27,9.2*,0,35*,19*
Cc1oc(=O)c(NC(=O)c2ccc(Cl)cc2)cc1C(=O)c1ccccc1,4,1,12*,1,7,8.9*
Cc1ccc2c(COC(=O)c3ccccc3Br)cc(=O)oc2c1,3,25,4,0,.,.
Cc1cc(Cl)n2c(nc3ccccc32)c1C#N,6,23,1,2,.,.
COc1ccc(C(=O)Nc2ccccc2-c2nnn(CC(=O)Nc3ccc4c(c3)OCCO4)n2)cc1,6,4,-3,0,.,.
SMILES,SMARCA2 activ,FAS-TE inh,FXN GAA850 act,KLK7 zymogen act,GAA30 FXN cntr,FXN GAA850 conf
N#C/C(=C\c1cccs1)C(=O)Nc1ccccn1,4,-6,8.9*,0,106*,34*
O=c1c2[nH]c3ccc(F)cc3c2ncn1Cc1ccncc1,-4,-3,3,1,.,.
CCCC(NC(=O)CCc1c(C)c2cc3c(C)c(C)oc3cc2oc1=O)C(=O)NC(Cc1ccc(Cl)cc1)C(=O)O (stereo unspecified),-4,33,-1,4,.,.
Oc1sc(C=Nc2ccccc2)c2ccccc12,4,-4,8.2*,-2,125*,42*
O=C(CCl)Nc1ccc(N2CCCCCC2)cc1,2,7,7.7*,0,10,29*
CCCNS(=O)(=O)c1ccc(CCC(=O)NCC2CCCO2)cc1 (stereo unspecified),2,-6,0,0,.,.
COc1cc(/C=N/NC2=NC(C)(C)Cc3ccccc32)cc(OC)c1OC,-4,0,1,0,.,.
CC[C@@]12C(=O)N(c3cccc(F)c3)C(=O)N1[C@H](c1ccc(Br)cc1)[C@@H]1C(=O)N(C(C)(C)C)C(=O)[C@@H]12,0,17,15*,1,26*,13*
CC(C)CC1NC(=O)N(CC(=O)Nc2cc([N+](=O)[O-])ccc2F)C1=O (stereo unspecified),6,17,3,0,.,.
COc1cccc(Nc2nc(C(N)CCc3ccccc3)cs2)n1 (stereo unspecified),-3,-2,8.3*,0,-4,7.7*
O=C(/C=C/c1cccc([N+](=O)[O-])c1)NCc1ccco1,-2,27,0,0,.,.
Cn1cnc2cc(NC(=O)c3ccc(Cl)cc3)ccc21,5,1,9.3*,0,95*,42*
CC(=O)Nc1ccc(NC(=O)CCn2cnnn2)cc1,-1,-6,0,0,.,.
Cc1cc(Cl)ccc1OCC(=O)N1CCCN(C(=O)COc2ccc(Cl)cc2C)CC1,3,43,9.4*,0,11,7
O=Cc1ccc(-n2cncn2)cc1,-1,-4,1,-1,.,.
Cc1ccc2c(c1)C1CN(C)CCC1N2S(=O)(=O)c1ccc(C#N)cc1 (stereo unspecified),1,-14,2,1,.,.
CCOC(=O)c1c(C)oc2ccc(NS(=O)(=O)c3ccc4c5c(cccc35)C(=O)N4)cc12,2,30,1,3,.,.
CN1CCSc2ccc(C(=O)NCc3cccc(Br)c3)cc21,-1,15,-1,10,.,.
N#CCn1c(C2CCCCC2)nc2ccccc2c1=O,2,-10,9.3*,0,26*,14*
COc1ccccc1NC(=O)C(C)OC(=O)CC1CCCCC1 (stereo unspecified),-1,9,0,-1,.,.
COc1ccc2ccccc2c1/C=N/NC(=O)c1nnn(-c2nonc2N)c1CN(C)C,-1,-2,-1,1,.,.
O=C(/C=C/c1ccccc1Cl)c1ccc[nH]1,1,-5,7,-1,.,.
CCN1C(=O)[C@H]2[C@@H](c3ccc(C)cc3)N3C(=O)N(c4cccc(Br)c4)C(=O)[C@@]3(CC(C)C)[C@H]2C1=O,1,32,16*,0,22*,11*
C/C=C/Cn1c(SCc2ccc(Cl)cc2)nc2c1c(=O)[nH]c(=O)n2C,0,12,11*,0,17,17*
COc1ccc(/C=C/S(=O)(=O)NCc2ccccc2)cc1OC,0,0,7.8*,0,20,8.2*
O=[N+]([O-])c1ccc(Sc2cccc3cccnc23)c([N+](=O)[O-])c1,-11,20,22*,0,-96,-22
